About 83,000 compounds went through this panel and 20% of them were active in at least one assay; those are over-represented in the sample as a whole.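 48-hour exposure, single concentration, 96-well plates; percent growth endpoint where 0 means no net growth. Active: below 10.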 Unmarked numbers belong to inactive results. Activity calls are given as the source filed them.

This test relates to MDA-MB-468 breast. The test is described as follows: NCI-60 one-dose screen, 48 h (100 = growth as untreated, 0 = no growth, -100 = all killed). As to conditions: 10 µM unless noted.
In the case of `Cc1nc2ccc(-n3ncc(C(=O)c4cc5ccccc5[nH]4)c3N)cc2[nH]1`, the growth was 68.2%. With `N=c1n(Cc2ccccc2)c(N)cc(=O)n1Cc1ccccc1`, the growth is 83.3%. Next, `O=C1CSC(=S)N1/N=C/c1ccc(Cl)s1`: 105%; `CCN(Cc1ccc(CN(CC)C(=O)C(Cl)(Cl)Cl)cc1)C(=O)C(Cl)(Cl)Cl`: 62.5%; `O=C(Nc1ccc(-n2cc(-c3ccncc3)c(-c3ccc(O)c(Cl)c3)n2)cc1)c1cc(C(F)(F)F)cc(C(F)(F)F)c1`: 64.9%.

Turning to `COC(=O)[C@H](Cc1cn(C)cn1)NC(=O)[C@H](Cc1c[nH]c2ccccc12)NC(=O)Nc1cc(C(F)(F)F)cc(C(F)(F)F)c1`, the growth was -75.7% [100 µM] (active). `Oc1c(CN2CCCC2)cc(COCc2ccccc2)c2cccnc12`: the growth is -15.4% (active). The result for `Oc1ccc(-c2nc3ccccc3s2)cc1CN(Cc1ccccn1)Cc1ccccn1` reads 13.6%. As for `Cc1cc(Cl)cc(Cc2cc(Cl)cc(C)c2O)c1O`, the growth is 50.2%.

Turning to `CC(=O)NC(CCc1ccc(Cl)c(Cl)c1)c1cccc(O)c(=O)c1` (stereo not given), the growth is -31.6% (active). `CC(C)N(C(=O)c1ccccc1)C(C)C`: the growth is 86.2%. The result for `O=C1/C(=C/c2ccc(Cl)cc2)CN(C(=O)CCN2CCC(=NO)CC2)C/C1=C\c1ccc(Cl)cc1` reads -65.3% (active); that for `COc1cccc(N=Nc2cccc(OC)c2)c1`, 87.2%. For `CC[C@]1(O)C[C@H]2CN(CCc3c([nH]c4ccccc34)C(C(=O)OC)(c3cc4c(cc3OC)N(C)[C@H]3[C@@](O)(C(=O)OC)[C@H](OC(C)=O)[C@]5(CC)[C@@H]6C[C@@H]6CN6CC[C@]43[C@@H]65)C2)C1` (stereo not given in full), the growth is 28.1%. The result for `CCOC(=O)c1csc(-c2ccc(COC(=O)c3ccccc3)o2)n1` reads 115%; that for `COc1cc2nc(Sc3sc(N)nc3C)n(-c3ccc(Oc4ccccc4)cc3)c(=O)c2cc1OC`, 80.2%.

`CC(=O)Oc1cccc(S(=O)(=O)n2cc(C(=O)C(=O)Nc3ccncc3)c3ccccc32)c1`: the growth was 7.5% (active). Next, `Cc1cccc(NCc2cn(-c3ccc(C(=O)O)cc3)nc2-c2ccc(C(=O)O)cc2)n1`: 101%; `CC[C@H](C)[C@H](NC(=O)[C@@H](N)CCC(N)=O)C(=O)N[C@@H](Cc1ccc(O)cc1)C(=O)N[C@@H](CCCCN)C(=O)N[C@@H](CCCCN)C(=O)N[C@@H](Cc1ccc(O)cc1)C(=O)N[C@@H](CCCNC(=N)N)C(=O)N[C@H](C(=O)N[C@@H](Cc1c[nH]c2ccccc12)C(=O)N[C@@H](Cc1ccc(O)cc1)C(=O)N[C@@H](CCCNC(=N)N)C(=O)N[C@@H](CCCCN)C(=O)N[C@@H](C)C(=O)N[C@@H](Cc1c[nH]c2ccccc12)C(=O)N[C@@H](CCCCN)C(=O)N[C@H](C(=O)N[C@@H](CC(C)C)C(=O)NCC(=O)N[C@@H](CCCCN)C(=O)N[C@H](C(N)=O)C(C)C)C(C)C)[C@@H](C)O`: 44.6%; `C=C(C)[C@@H]1CC[C@]2(C(=O)O)CC[C@]3(C)[C@H](CC[C@@H]4[C@@]5(C)C[C@@H](Cc6cn(CCO[C@@H]7O[C@H](COC(C)=O)[C@H](OC(C)=O)[C@H](OC(C)=O)[C@H]7OC(C)=O)nn6)[C@H](O)C(C)(C)[C@@H]5CC[C@]43C)[C@@H]12`: 64.4%. The result for `O=C(Nc1ccc(F)c(F)c1)c1cc(-c2ccc(F)cc2F)ccc1O` reads -8.51% (active). Next, `Cc1cc(Nc2ncc(Cl)c(Nc3ccccc3S(=O)(=O)C(C)C)n2)c(OC(C)C)cc1C1CCNCC1`: -78.1% (active); `Cc1cc(C(C)(CC(C)C)c2ccc(O)c(C)c2)ccc1O`: 103%. As for `C[N+](C)(C/C=C/c1ccccc1)Cc1ccccc1`, the growth is 78.8%. As to `CCOC(=O)c1c(C)nc2c(c1N)CC(=O)N2CCc1ccccc1`, the growth is 44%. The result for `Cc1ccc2c(c1)C(C)Cc1c(N(C)C)ncnc1N2C` (stereo not given) reads 13%; that for `COc1ccc(C(=O)c2cc(OC)c(OC)c(OC)c2)cc1/C=C/C(=O)c1ccc(O)cc1`, 34.3%; that for `Cc1cc(=O)oc2cc(O)cc(O)c12`, 103%. Next, `CCOC(=O)c1c(Nc2ccccc2)nn2c(-c3cccs3)ccnc12`: 73.3%; `N#C/C(=C/C=C/c1ccccc1)S(=O)c1ccccc1` (stereo not given): -56% (active). Next, `CS(=O)/C(C#N)=C\C=C\c1cccc(Cl)c1` (stereo not given): 3.26% (active); `CC(C)OCCCNCC(=O)Nc1ccc(S(=O)(=O)c2ccc(NC(=O)CNCCCOC(C)C)cc2)cc1`: 92.7%. For `CCn1cc(C(=O)N/N=C/c2cccc(F)c2)c(=O)c2cc(F)c(N3CCNC(C)C3)c(F)c21` (stereo not given), the growth was 71.6%. `O=C(Cn1c2ccccc2c2ccncc21)N/N=C\c1ccc2ccccc2c1`: the growth was 19.7%. Take `CC(=O)[C@H]1CC[C@H]2[C@@H]3CC[C@H]4CC=CC[C@]4(C)[C@H]3CC[C@]12C`: the growth is 84.7%. Turning to `CCCCCCCCCCCCCCCC(=O)OC[C@@]1(O)C[C@@]23CC[C@@H]4C(C)(C)[C@H](O)CC[C@@]4(C)[C@@H]2CC[C@H]1C3`, the growth was 112%.

For `CCNCC(=O)Nc1ccc(C(=O)OCC)cc1`, the growth was 111%.

As to `CSc1ccc(-c2n[nH]nc2-c2cc3ccccc3s2)cc1`, the growth was 54%. Next, `CC(=O)O[C@H]1CC2CCC3C(CC[C@@]4(C)C3C[C@H]([N+]3(C)CCCCC3)[C@@H]4OC(C)=O)[C@@]2(C)C[C@@H]1N1CCCCC1` (stereo not given in full): 106%.

For the compound `Nc1c(C(=O)Nc2ccccc2)sc2nc3c(cc12)CCC3`, the growth was 49.7%.

These data come from PubChem BioAssay (NCI).
